Screen size: about 370,000 compounds; about 3,000 (0.81%) were called active. This is one part of a sample in which actives are shown more often than they occur. A number with no mark means an inactive call.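 How the source made its calls: active means activity above about 14% (limit read from the data; passing the limit was not always enough); inactive means the rest.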 Where a SMILES comes first, the peptide text is derived from it. Side-chain parts run from the residue outwards. [ ]: non-standard residue; d: D form. The star is where a group is joined. X1 = CCC(C)C(N)C1=NC(C(=O)*)CS1; Orn = NCCC[CH](N)C(=O)O

Nuclear receptor subfamily 1 group D member 1 (Homo sapiens), sequence (P20393 whole entry, looked up): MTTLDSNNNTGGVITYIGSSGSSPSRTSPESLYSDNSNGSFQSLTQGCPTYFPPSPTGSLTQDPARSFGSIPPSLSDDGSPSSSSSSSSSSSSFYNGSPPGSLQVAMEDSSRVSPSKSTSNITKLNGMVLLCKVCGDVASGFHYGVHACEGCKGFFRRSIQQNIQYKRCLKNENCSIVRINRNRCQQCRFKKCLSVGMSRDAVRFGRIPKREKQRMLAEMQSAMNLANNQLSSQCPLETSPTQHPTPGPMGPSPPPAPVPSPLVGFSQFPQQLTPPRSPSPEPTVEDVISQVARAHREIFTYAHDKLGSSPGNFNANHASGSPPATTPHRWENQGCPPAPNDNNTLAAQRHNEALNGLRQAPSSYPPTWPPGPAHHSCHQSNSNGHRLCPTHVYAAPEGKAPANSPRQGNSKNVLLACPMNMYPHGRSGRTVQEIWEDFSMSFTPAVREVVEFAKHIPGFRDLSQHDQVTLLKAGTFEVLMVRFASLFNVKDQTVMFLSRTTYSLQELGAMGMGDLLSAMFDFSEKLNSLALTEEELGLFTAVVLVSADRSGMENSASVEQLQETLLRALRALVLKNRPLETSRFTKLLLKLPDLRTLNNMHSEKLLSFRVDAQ

The assay concerns the target Nuclear receptor subfamily 1 group D member 1 (Homo sapiens) (UniProt P20393). The assay can be described thus: modulators of Rev-erb alpha DNA binding, primary screen, biochemical, FITC-DNA, fluorescence polarization, uHTS (AID 1259318).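 Further: 0% = DMSO wells with 35 nM protein and 100% = DMSO wells with 750 nM protein.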 As to conditions: Rev-erbα–FITC-DNA binding, 90 min, at 10 µM, active compounds read high.
Regarding `O=C(NCCCN1CCCCCC1)c1ccc(N2CCCC2=O)cc1`, the activity is -2.08%.
Under `Cc1sc2nc(-c3ccccc3F)oc(=O)c2c1C` stands 1.33%; under `Cc1[nH]c2ccccc2c1SCC(=O)Nc1nccs1`, 4.6%.
In the case of `CCC(C)C(N)C1=NC(C(=O)NC(CC(C)C)C(=O)NC(CCC(=O)O)C(=O)NC(C(=O)NCCCCC2NC(=O)C(CC(N)=O)NC(=O)C(CC(=O)O)NC(=O)C(Cc3cnc[nH]3)NC(=O)C(Cc3ccccc3)NC(=O)C(C(C)CC)NC(=O)C(CCCN)NC2=O)C(C)CC)CS1` (stereo not drawn) (cyclo(DNK([Ile-Glu-Leu-X1])[Orn]IFH); configuration not given here), the activity was -1.28%.
Consider `CCOc1ccc2c(c1)cc(CN(C(=O)CC)C1CCCCC1)c1nnnn12`, for which the activity is -0.47%.
For `CCN(CC)c1ccc(NC(=O)CN2CCN(c3ccccn3)CC2)cc1`, the activity was -0.51%.
`CC(=O)NCc1ccc(S(=O)(=O)NC2CCN(Cc3ccccc3)CC2)cc1`: the activity is -1.17%.
The result for `COc1ccc(-c2nnc3ccc(SCc4ccccc4)nn23)cc1` reads 25.6% (active); that for `CC1(C)OC[C@@H](COC(=O)CCc2ccc(OC[C@@H](O)CNCCNC(=O)N3CCOCC3)cc2)O1`, 0.02%; that for `COc1ccc(C(=O)CN2C(=O)NC3(CCc4ccccc43)C2=O)c(OC)c1` (stereo not given), 6.28%.
As for `CO/N=C(/C(=O)N[C@@H]1C(=O)N2C(C(=O)O)=C(CSc3nc(=O)c(O)nn3C)CS[C@H]12)c1csc(N)n1`, the activity is -8.75%.
The result for `COc1ccc(/C=C2\SC(=S)N(CCCC(=O)NC3CCCC3)C2=O)cc1OC` reads 40.1% (active); that for `COc1cc(OC)cc(-c2c(C#Cc3ccsc3)c3cc(-c4ccc(SC)cc4)ccc3n2C)c1`, 34.1% (active); that for `Cc1ccc(-n2c(C)cc(/C=C(\C#N)C(=O)NCC3CCCO3)c2C)cc1` (stereo not given), -8.1%.
Regarding `CN(CC1CCCN(CCc2cccc(C(F)(F)F)c2)C1)C(=O)c1ccc2nc[nH]c2c1` (stereo not given), the activity is 4.2%.
Take `CCN1CCN(C(=O)Cn2nc(C)n3c(cc4c(OC)cccc43)c2=O)CC1`: the activity is -9.03%.
Take `Cc1ccc(-c2nc(CS(=O)CC(=O)N3CCN(c4ncccn4)CC3)c(C)o2)cc1` (stereo not given): the activity is 4.76%.
The result for `Cc1ccccc1N1CCN(S(=O)(=O)c2ccc3ccccc3c2)CC1` reads 3.07%.
Under `Cc1[nH]c2ccccc2c1C(=O)c1cc([C@H](NC(=O)OC(C)(C)C)C(C)C)sc1N` stands 8.9%; under `Nc1cccc(OCCCCCOc2cccc(N)c2)c1`, 5%.
For `COc1cccc(-c2cc(CNC(=O)[C@@H](Cc3ccccc3)NC(=O)[C@H]3O[C@@H](n4cnc(C(N)=O)n4)[C@H](O)[C@@H]3O)no2)c1`, the activity was 3.31%.
Turning to `CN1/C(=C\C=C2\N=C(c3ccc(F)cc3)OC2=O)C(C)(C)c2ccccc21`, the activity was 36.5% (active).
With `CCOC(=O)c1c(NC(=O)CN2C(=O)NC3(CCC(C)CC3)C2=O)sc(C)c1CC` (stereo not given), the activity was 21.8% (active).
Take `CCOc1ncccc1C(=O)N(CC)CC(=O)Nc1ccc(NC(C)=O)cc1`: the activity was -1.37%.
With `Cn1sc(=O)c2cc(S(=O)(=O)NC3CC3)ccc21`, the activity was -1.88%.
For the compound `COc1cc(OC)cc(C(=O)NCCSCc2ccc(Cl)cc2)c1`, the activity is -1.8%.
As for `CCCOc1cc(C)c(S(=O)(=O)n2nnc3ccccc32)cc1C`, the activity was -0.13%.
On to `CC1=C(/C=C/C(C)=C/C=C/C(C)=C/C=C/C=C(C)/C=C/C=C(C)/C=C/C2=C(C)CCCC2(C)C)C(C)(C)CCC1`, for which the activity is -1.26%.
On to `COc1ccc(C2(C#N)CCC(C(=O)O)CC2)cc1OC1CCCC1` (stereo not given), for which the activity is -2.5%.
The result for `CCC1(C)OC(=O)N(C)C1=O` (stereo not given) reads -3.1%; that for `COC(=O)[C@]12CCCCC=C1N(Cc1ccccc1)C(=O)[C@H](CC(=O)NCc1ccc(C)o1)C2`, -2.87%; that for `CC(Oc1ccccc1)C(=O)N[C@@H]1C(=O)N2[C@@H]1SC(C)(C)[C@@H]2C(=O)O` (stereo not given in full), -0.45%.
Turning to `COCCCNc1nc2c(-c3cccc(C)c3)nnn2c2ccc(Cl)cc12`, the activity was 52.9% (active).
Under `O=C(CC1SC(=Nc2ccccc2)N(Cc2ccccn2)C1=O)Nc1cccc(Cl)c1` (stereo not given) stands 1.93%; under `COc1ccc(CN(CCN2CCOCC2)C(=O)c2ccc(C)cc2)cc1OC`, -7.19%.
For the compound `CSCC[C@H](NC(=O)N1CCn2c1nc1ccccc12)C(=O)NC1CCCCC1`, the activity was 0.83%.
`COC(=O)c1c(NC(C)=O)sc(C(=O)Nc2ccccc2OC)c1C`: the activity is 32.9% (active).
On to `COc1ccc2sc(-c3ccc(S(C)(=O)=O)cc3)c(-c3ccc(C(N)=O)cc3)c2c1`, for which the activity is 29.1% (active).
On to `N#Cc1ccc(-c2ccc(Cl)cc2)nc1Oc1ccc(F)cc1`, for which the activity was 6.3%.
Take `CC(NC(=O)C(C)(C)C)C(c1cccs1)N1CCN(Cc2ccccc2)CC1` (stereo not given): the activity is -5.62%.
As to `CCOC(=O)c1ccc(NC(=O)c2c(N)n(C)c(=O)[nH]c2=O)cc1`, the activity was 2.83%.
`Cc1nn2c(NCCN(C)C)c3c(nc2c1-c1ccccc1)CCC3`: the activity is -0.8%.
Turning to `CCOC(=O)c1c(C)[nH]c(C(=O)NCCN2CCOCC2)c1C`, the activity was 1.96%.
Consider `CCOc1nc(-c2ccc(OC)cc2)ccc1-c1noc(-c2cc(OC)c(OC)c(OC)c2)n1`, for which the activity was 26.3% (active).
The result for `COc1ccccc1NC(=O)COc1ccc(C(=O)OCC(=O)N(C(C)C)C(C)C)cc1OC` reads 0.89%; that for `CCCCN(C)Cc1c(C)[nH]c2ccc(Cl)cc2c1=O`, 3.27%; that for `CC(C)(C)c1ccc(S(=O)(=O)N2CCN(C(=O)c3ccc4c(c3)C(=O)N(Cc3ccncc3)C4=O)CC2)cc1`, -6.31%.
Turning to `CC(=O)c1c(C)n([O-])c2ccccc2[n+]1=O`, the activity was 4.5%.
Take `C=C(C)C1CC=C(C)/C(=N/NC(=O)CCCNc2cccc(C)c2)C1` (stereo not given): the activity is -3.69%.
For `Nc1nc(/C(=C/CC(=O)O)C(=O)N[C@@H]2C(=O)N3C(C(=O)O)=CCS[C@H]23)cs1`, the activity is -0.02%.
The result for `O=c1cc(Cl)c2ccccc2n1-c1ccccc1` reads -2.63%; that for `CCCC1CCC2(CCCN2CCOC(=O)NCc2ccccc2)CC1` (stereo not given), 4.94%; that for `COc1ccc(NC(=O)c2sc(=O)n(Cc3ccc(S(=O)(=O)N(C)C)cc3)c2C)cc1`, 4.54%.
Under `CC1CCCC(C)N1C(=O)COC(=O)COc1ccccc1C#N` (stereo not given) stands 8.28%.
For `Cc1ccc(-c2ccc(CN3C(C)C(=O)N(Cc4cn(CCC5OCCCO5)nn4)CCS3(=O)=O)cc2)cc1` (stereo not given), the activity is 1.81%.
On to `CCOc1ccc2nc(Cl)c(C3CC(c4ccccc4)=NN3C(=O)c3cccs3)cc2c1` (stereo not given), for which the activity is 36% (active).
On to `O=C(CCc1nnc2ccc(NCc3ccccc3Cl)nn12)NCC1CCN(C2CCCC2)C1` (stereo not given), for which the activity is -21.6%.
Turning to `O=C(Nc1cc(S(=O)(=O)N2CCOCC2)ccc1OCC(F)(F)F)c1ccc(N2CCCC2=O)cc1`, the activity was 3.86%.
For the compound `CC(=O)Nc1ccc(S(=O)(=O)N2CCN(S(=O)(=O)c3cccs3)CC2)cc1`, the activity is -1.45%.
`Cc1ccc(NC(=O)CSc2sc3c(O)cc(=O)[nH]c3c2C#N)cc1C`: the activity was -17.5%.
Under `CCN1/C(=C\c2ccc3ccccc3[n+]2CC)Sc2cc(C)ccc21` stands 73.3% (active); under `Cc1nonc1OCCn1nnnc1N`, 0.14%.
For the compound `O=C(O)CSCNC(=O)CC12CC3CC(CC(C3)C1)C2`, the activity was 5.91%.
Under `COCc1cc(C)nc(Nc2cc(C)ccc2C)c1C#N` stands 1.3%; under `COc1cc(/C=C/C(=O)n2cnc3ccccc32)cc(OC)c1OC`, 11.5%; under `S=c1nccc(-c2cc(Cl)sc2Cl)[nH]1`, 20.9% (active).
The result for `CCCc1cc(=S)n2c([nH]c3ccccc32)c1C#N` reads -0.23%; that for `CCC(=O)c1c(CC)c2n3c1=CC[C@H]3CC(Br)C=2` (stereo not given in full), 2.99%.
In the case of `COc1ccc(CNC(=O)COC(=O)/C=C/c2ccc(S(=O)(=O)N3CCOCC3)cc2)cc1`, the activity is -0.37%.
On to `Cc1nc2cc(NC(=O)CSc3nc4c(C)cccc4cc3C#N)ccc2s1`, for which the activity is 95.7% (active).
As to `COc1ccccc1C(=O)Nc1ccnn1C1CCN(Cc2cnn(C)c2)CC1`, the activity was 4.21%.
Regarding `COc1ccc(OCC(=O)Nc2cc(C)c(Cl)cc2OC)c([N+](=O)[O-])c1`, the activity is 1.26%.
Regarding `CCOC(=O)CNc1nc2ccccc2n2c(C)nnc12`, the activity is 2.94%.
`CC(=O)c1ccc(S(=O)(=O)N2CCN(c3nc4c(C)c(C)ccc4cc3C#N)CC2)cc1`: the activity was 223% (active).
On to `COC(=O)c1ccc(OCC(O)CN(CCO)CC(O)Cn2ccc3ccccc32)cc1` (stereo not given), for which the activity was 4.36%.
Regarding `COc1ccc(-c2nnc(SCC(=O)c3ccc4c(c3)OCCO4)o2)cc1`, the activity is 39.7% (active).
As to `CC12CCC(=O)C=C1CCC1C2[C@@H](O)CC2(C)C1CC[C@]2(O)C(=O)COP(=O)(O)O` (stereo not given in full), the activity is 1.93%.
As to `NC(=O)CC(NC(=O)Cc1ccc(Br)cc1)c1ccc(NC2CC3CCC2C3)c([N+](=O)[O-])c1` (stereo not given), the activity was -0.82%.
For `COc1ccccc1CC1(C)C(=O)Nc2ccc(OC(F)(F)F)cc21` (stereo not given), the activity is 51.9% (active).
On to `Cc1ccc(N=C2NC(=O)c3cccc([N+](=O)[O-])c32)cc1`, for which the activity was -0.93%.
The result for `CS(=O)(=O)c1ccc(-c2nnn(CC(=O)Nc3ccc4c(c3)OCCO4)n2)cc1` reads 6.46%.
Regarding `CCN(CC)C(=O)CS(=O)CC(=O)Nc1cc(OCCOC)c(Cl)cc1Cl` (stereo not given), the activity is -6.56%.
On to `O=c1cc(N2CCCCC2)c(-c2ccccc2)nn1Cc1cccc(F)c1`, for which the activity is 30.7% (active).
The result for `CCOC(=O)c1cc(S(=O)(=O)NCCc2ccc(OC)c(OC)c2)cn1C` reads 1.86%.
With `O=C(Nc1nnc(-c2ccccc2F)s1)c1ccccc1F`, the activity is 23.9% (active).
